Results on 9 molecules are retold here after PubChem BioAssay.

Assay [1] in a line: E. coli DRC41 culture turbidity changes, primary screen, E. coli filamentation inducer project, strain DRC41, OD650, 48 h (AID 1152).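 Note: E. coli MC1000 strain DRC41 lacking acrAB efflux pump and sulA.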 To be noted: E. coli DRC41 (acrAB sulA), higher = more signal, called active from +8 up or from −8 down.
Assay [2] can be described thus: small-molecule binders of probe aLefty1, primary screen, biochemical, small-molecule microarray, 635/667 nm fluorescence (AID 1153).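 Note: score merges spot fluorescence with signal-to-noise ratio from the scanned slide images.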 To be noted: higher = more signal.
Assay [3] in a line: PSAC antagonists in infected red cells, primary screen, cell-based, P. falciparum Indochina, OD700, 1 h (AID 1154). The note with it: P. falciparum Indochina infected RBC osmotic lysis, higher = more signal, called active from +8 up or from −8 down.
The nature of assay [4]: PSAC antagonists in infected red cells, primary screen, cell-based, P. falciparum Indochina, OD700, 2 h (AID 1155).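 Note: lysis reports solute entry through the parasite surface anion channel PSAC; channel blockers reduce lysis of infected cells.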 To be noted: P. falciparum Indochina infected erythrocytes, osmotic lysis OD700; higher = more signal, called active from +8 up or from −8 down.
A short description of assay [5]: osmotic lysis modulators in infected erythrocytes, primary screen, PSAC antagonist project, cell-based, P. falciparum Indochina, OD700, 3 h (AID 1156). To be noted: higher = more signal, called active from +8 up or from −8 down.
Assay [6] in a line: PSAC antagonists in infected red cells, primary screen, cell-based, P. falciparum Indochina, OD700, 18 h (AID 1157). The note with it: P. falciparum Indochina infected erythrocytes, osmotic lysis OD700, 18 h; higher = more signal, called active from +8 up or from −8 down.
Assay [7] in a line: modulators of S6 phosphorylation in cells, primary screen, cell-based, A549, cytoblot, luminescence, serum-stimulated (AID 1158).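 Note: serum-stimulated A549 lung adenocarcinoma cells; signal is phosphorylated S6 detected by cytoblot immunostaining with HRP secondary.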 The note with it: A549 phospho-S6 cytoblot, 5 h, higher = more signal.
For assay [8], the target named is NADPH oxidase 2 (Homo sapiens) (UniProt P04839). The assay is described as follows: NOX2-dependent H2O2 signal modulators, primary screen, NOX inhibitor project, cell-based, HEK293-NOX2, PMA-stimulated, Amplex Red fluorescence (AID 1159). Note: test concentration not given here. The note with it: 45 min, higher = more signal, called active from +8 up or from −8 down.
The target of assay [9] is NADPH oxidase 4 (Homo sapiens) (UniProt Q9NPH5). The assay is described as follows: NOX4-dependent H2O2 signal modulators, primary screen, NOX inhibitor project, cell-based, HEK293-NOX4, tetracycline-induced, Amplex Red fluorescence (AID 1160). To be noted: 45 min, higher = more signal, called active from +8 up or from −8 down.
Assay [10] has as its target NADPH oxidase 5 (Homo sapiens) (UniProt Q96PH1). Description: NOX5-dependent H2O2 signal modulators, primary screen, NOX inhibitor project, cell-based, HEK293-NOX5, Amplex Red fluorescence (AID 1161). To be noted: HEK293-NOX5, ionomycin, 45 min, higher = more signal.
Assay [11] in a line: A549 cell viability effects, profiling panel, calcein-AM fluorescence, 48 h, basal (AID 1162). Note: test concentration not given here. The note with it: higher = more signal.
Assay [12] is described as follows: adipocyte viability effects, profiling panel, cell-based, 3T3-L1 adipocytes, calcein-AM fluorescence, 48 h, basal (AID 1163). Note: test concentration not given here. To be noted: 3T3-L1 adipocytes viability, higher = more signal.
The nature of assay [13]: HepG2 cell viability effects, profiling panel, calcein-AM fluorescence, 48 h, basal (AID 1164). Note: test concentration not given here. The note with it: higher = more signal.
Assay [14] is described as follows: MM1S cell viability effects, profiling panel, calcein-AM fluorescence, 48 h, basal (AID 1165).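 Note: viability of MM1S multiple myeloma cells under basal unstimulated conditions; test concentration not given here.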 To be noted: higher = more signal.
Assay [15] in a line: basal RPMI8226 viability, no added stimulus, profiling panel, cell-based, calcein-AM fluorescence, 48 h, PK04 Diversity Set (AID 1166).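 Note: cells grown under basal conditions without added stimulus; test concentration not given here.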 The note with it: RPMI8226 myeloma viability, higher = more signal.
The nature of assay [16]: basal HepG2 mitochondrial membrane potential changes, profiling panel, cell-based, JC-1 fluorescence, 24 h, 100 nL compound (AID 1167). Note: test concentration not given here. To be noted: higher = more signal.
The nature of assay [17]: basal 3T3-L1 adipocyte mitochondrial potential changes, profiling panel, cell-based, JC-1 fluorescence, 3T3-L1 adipocytes, 24 h, 100 nL compound (AID 1168). Note: test concentration not given here. The note with it: JC-1 mitochondrial fluorescence, higher = more signal, called active from +8 up or from −8 down.
The nature of assay [18]: basal RPMI8226 mitochondrial membrane potential changes, profiling panel, cell-based, JC-1 fluorescence, 24 h, 100 nL compound (AID 1169). Note: test concentration not given here. To be noted: RPMI8226 myeloma, JC-1 mitochondrial potential fluorescence, higher = more signal.
Assay [19] in a line: basal MM1S mitochondrial membrane potential changes, profiling panel, cell-based, JC-1 fluorescence, 24 h, 100 nL compound (AID 1170). Note: test concentration not given here. To be noted: higher = more signal.
Assay [20] is described as follows: A549 lung cancer cell viability effects, profiling panel, resazurin fluorescence, 24 h, PK04 Diversity Set (AID 1171). Note: test concentration not given here. To be noted: higher = more signal, called active from +8 up or from −8 down. A general note: The colour change of resazurin is a common sign of viable cells or microbes.

Calls of active or inactive are those of the source.

Sequence of NADPH oxidase 5 (Homo sapiens) (Q96PH1 whole entry, looked up): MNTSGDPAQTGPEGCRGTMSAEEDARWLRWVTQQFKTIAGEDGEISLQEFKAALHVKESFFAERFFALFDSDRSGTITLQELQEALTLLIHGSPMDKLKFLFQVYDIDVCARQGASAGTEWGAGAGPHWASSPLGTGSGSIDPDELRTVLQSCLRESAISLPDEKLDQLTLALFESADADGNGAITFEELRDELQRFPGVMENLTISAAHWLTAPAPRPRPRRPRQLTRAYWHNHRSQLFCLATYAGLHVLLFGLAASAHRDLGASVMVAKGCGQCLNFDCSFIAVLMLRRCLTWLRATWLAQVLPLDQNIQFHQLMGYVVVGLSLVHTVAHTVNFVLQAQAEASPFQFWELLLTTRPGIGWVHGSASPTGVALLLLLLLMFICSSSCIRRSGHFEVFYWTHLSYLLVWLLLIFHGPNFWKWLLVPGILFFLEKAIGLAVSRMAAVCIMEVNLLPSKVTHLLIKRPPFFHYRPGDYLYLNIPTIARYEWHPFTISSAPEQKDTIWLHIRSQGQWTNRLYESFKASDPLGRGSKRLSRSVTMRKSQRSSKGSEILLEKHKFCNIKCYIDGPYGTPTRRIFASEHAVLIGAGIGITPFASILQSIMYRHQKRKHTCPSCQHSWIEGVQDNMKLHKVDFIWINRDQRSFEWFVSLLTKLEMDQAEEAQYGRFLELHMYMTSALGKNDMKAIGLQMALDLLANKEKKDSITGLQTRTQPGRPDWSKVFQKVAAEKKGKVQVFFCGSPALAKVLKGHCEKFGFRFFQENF
Sequence of NADPH oxidase 4 (Homo sapiens) (Q9NPH5 whole entry, looked up): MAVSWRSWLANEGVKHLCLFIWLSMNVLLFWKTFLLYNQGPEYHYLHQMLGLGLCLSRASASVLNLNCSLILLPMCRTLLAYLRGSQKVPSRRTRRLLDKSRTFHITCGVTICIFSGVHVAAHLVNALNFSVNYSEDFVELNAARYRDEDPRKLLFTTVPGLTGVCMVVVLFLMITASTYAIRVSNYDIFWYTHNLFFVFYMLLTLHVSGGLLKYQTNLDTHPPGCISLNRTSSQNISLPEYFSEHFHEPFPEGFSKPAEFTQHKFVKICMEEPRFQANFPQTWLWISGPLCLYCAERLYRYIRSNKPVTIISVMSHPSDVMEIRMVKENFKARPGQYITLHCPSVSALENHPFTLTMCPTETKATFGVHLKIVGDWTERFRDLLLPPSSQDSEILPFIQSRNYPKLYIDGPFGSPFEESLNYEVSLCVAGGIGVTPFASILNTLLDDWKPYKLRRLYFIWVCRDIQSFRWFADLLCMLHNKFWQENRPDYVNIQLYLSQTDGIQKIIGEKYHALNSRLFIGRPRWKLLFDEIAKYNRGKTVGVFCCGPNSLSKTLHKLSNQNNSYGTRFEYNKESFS
Sequence of NADPH oxidase 2 (Homo sapiens) (P04839 whole entry, looked up): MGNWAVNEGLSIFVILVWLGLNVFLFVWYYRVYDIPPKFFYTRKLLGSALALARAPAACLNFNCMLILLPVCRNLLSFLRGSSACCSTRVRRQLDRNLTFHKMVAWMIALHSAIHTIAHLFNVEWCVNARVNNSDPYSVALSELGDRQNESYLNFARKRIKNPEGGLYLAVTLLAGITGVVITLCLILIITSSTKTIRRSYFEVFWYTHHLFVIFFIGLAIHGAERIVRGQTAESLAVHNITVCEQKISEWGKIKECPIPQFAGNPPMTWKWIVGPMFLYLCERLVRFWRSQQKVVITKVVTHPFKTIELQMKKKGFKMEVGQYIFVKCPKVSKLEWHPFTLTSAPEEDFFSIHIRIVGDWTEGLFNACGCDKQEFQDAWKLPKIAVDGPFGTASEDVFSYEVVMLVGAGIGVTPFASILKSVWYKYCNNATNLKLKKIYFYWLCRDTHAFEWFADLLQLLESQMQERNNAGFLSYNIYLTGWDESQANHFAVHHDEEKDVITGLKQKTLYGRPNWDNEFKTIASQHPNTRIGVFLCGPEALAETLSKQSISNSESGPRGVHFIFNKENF

On to `O=C1O[C@@H](c2ccccc2)[C@@H](c2ccccc2)N2[C@@H](c3ccccc3OCCO)[C@]3(C(=O)Nc4ccc(C#CC5=CCCCC5)cc43)[C@@H](C(=O)Nc3nc4ccccc4s3)[C@H]12`, for which the z-score in assay [1] was 0.36 (inactive); in assay [3], 1.83 (inactive); in assay [4], 1.9 (inactive); in [5], 1.37 (inactive); in assay [6], 1.83 (inactive); in assay [7], 0.653. The z-score in [8] is 1.78 (inactive); in [9] it was 0.387 (inactive); in assay [10] it was 1.59; in assay [11], -1.36; in assay [12] it was 0.608; in assay [13], -0.786. In addition, the z-score in [14] is -2.8; in [15], -2.88; in assay [16], -2.9; in [17], -0.353 (inactive); in assay [18], -1.05; in assay [19], -1.42. The z-score in [20] is -0.301 (inactive). In assay [2], this molecule returned a composite z-score of 0.293.
Turning to `C#CCNC(=O)[C@H](Cc1ccccc1)NC(=O)CCC(=O)O`, the z-score in assay [1] was -0.077 (inactive); in assay [3] it was -0.168 (inactive); in assay [4], 0.748 (inactive); in [5], -0.707 (inactive); in assay [6] it was 0.0401 (inactive); in assay [7] it was -0.665. Also, the z-score in assay [8] is 0.658 (inactive); in [9] it was -0.198 (inactive); in assay [10] it was 0.0788; in assay [11] it was -0.281; in [12] it was -0.405; in [13], 0.0694. The z-score was 0.527 in assay [14]; 0.0189 in assay [15]; -0.821 in assay [16]; -0.536 (inactive) in assay [17]; 0.539 in assay [18]; -0.97 in assay [19]. Besides, the z-score in [20] is -0.119 (inactive). For the same molecule, in assay [2], the composite z-score is -0.36.
For `CN1C(=O)C2C=CC(C(O)C3CCCCC3)N(Nc3ccc([N+](=O)[O-])cc3[N+](=O)[O-])C2C1=O` (stereo not given), the z-score in assay [1] was -1.06 (inactive); in assay [3] it was 1.72 (inactive); in assay [4] it was 0.519 (inactive); in [5] it was -0.226 (inactive); in assay [6], 0.532 (inactive); in assay [7], -0.511. Further, the z-score in [8] is -1.18 (inactive); in [9], 0.889 (inactive); in [10], 0.414; in assay [11], -0.798; in [12] it was -0.156; in [13], -0.905. Moreover, the z-score in [14] was -0.193; in [15] it was -0.849; in [16] it was -1.18; in [17] it was -0.299 (inactive); in [18], 0.464; in [19], 0.314. Besides, in assay [20], the z-score is 0.421 (inactive). The molecule also displayed a composite z-score in assay [2] of 0.181.
For the molecule `CC(C)c1ccc(NN2C(C(O)c3cc(C(F)(F)F)cc(C(F)(F)F)c3)C=CC3C(=O)N(c4ccccc4)C(=O)C32)cc1` (stereo not given), the z-score in [1] was -2.06 (inactive); in assay [3], 3.24 (inactive); in assay [4] it was 1.88 (inactive); in [5], -1.37 (inactive); in assay [6], 2.32 (inactive); in [7], 0.122. The z-score is -1.3 (inactive) in assay [8]; -5.07 (inactive) in assay [9]; -4.2 in assay [10]; -2.37 in [11]; 0.15 in [12]; -3.12 in assay [13]. The z-score is -3.4 in assay [14]; -4.14 in assay [15]; -2.69 in [16]; -0.414 (inactive) in assay [17]; -0.873 in assay [18]; -1.57 in assay [19]. Besides, the z-score in assay [20] was -2.11 (inactive). Also, in assay [2], the composite z-score was -0.101.
`C#CCN(CC=C(C)C)[C@H](CO)c1ccccc1`: the z-score in [1] is 0.0373 (inactive); in assay [3] it was -0.214 (inactive); in assay [4], -1.3 (inactive); in assay [5] it was -0.717 (inactive); in assay [6], -2.12 (inactive); in assay [7], 1.22. Also, the z-score in assay [8] is -0.0535 (inactive); in assay [9], -0.102 (inactive); in assay [10], -1.84; in assay [11], -0.589; in [12], 1.37; in assay [13], -0.7. Besides, the z-score is 0.0539 in assay [14]; -1.2 in assay [15]; -1.16 in assay [16]; 0.27 (inactive) in assay [17]; -0.383 in assay [18]; 0.471 in assay [19]. Further, the z-score in [20] is -0.665 (inactive). Moreover, in assay [2], the composite z-score is 0.213.
Consider `CCOC(=O)C[C@H]1[C@H](OC(=O)c2ccc(C(=O)c3ccccc3)cc2)[C@@H](NC(=O)c2ccc(-c3ccccc3)cc2)c2cc(OCCCO)ccc2N1C(=O)c1ccccc1`, for which the z-score in assay [1] is -0.948 (inactive); in [3] it was 0.358 (inactive); in assay [4], 0.135 (inactive); in assay [5], -0.559 (inactive); in assay [6] it was -0.16 (inactive); in assay [7], 0.0156. Besides, the z-score in assay [8] was 0.788 (inactive); in assay [9], 0.379 (inactive); in assay [10], 0.551; in [11], -0.56; in assay [12] it was 0.734; in assay [13], 0.2. In addition, the z-score is -0.821 in assay [14]; 0.134 in assay [15]; 1 in assay [16]; -0.136 (inactive) in assay [17]; 0.884 in assay [18]; -0.117 in assay [19]. Moreover, the z-score in assay [20] is -0.31 (inactive). In addition, in [2], the composite z-score is -0.199.
`O=C(NCc1ccc(F)cc1)[C@H]1C[C@H]2C(=O)N[C@@H](Cc3ccccc3)C(=O)N2[C@H]1c1ccc(O)cc1`: the z-score is 0.132 (inactive) in [1]; 2.64 (inactive) in [3]; 0.591 (inactive) in assay [4]; -1.55 (inactive) in assay [5]; 0.498 (inactive) in assay [6]; -0.0688 in [7]. The z-score in [8] was 0.171 (inactive); in assay [9] it was 0.301 (inactive); in [10] it was 0.965; in assay [11], 0.0416; in assay [12] it was 0.17; in assay [13], 0.0329. Besides, the z-score was -0.973 in assay [14]; -0.27 in assay [15]; 1.11 in assay [16]; 0.672 (inactive) in assay [17]; 0.736 in assay [18]; 0.453 in assay [19]. Further, the z-score in assay [20] is 0.278 (inactive). For the same molecule, the composite z-score in assay [2] is -0.0601.
Take `CCCC[C@H]1OB(O)C[C@H]2C1=C(COc1ccccc1)C[C@H]1C(=O)N(C)C(=O)[C@H]12`: the z-score is -0.882 (inactive) in assay [1]; 1.31 (inactive) in assay [3]; -0.252 (inactive) in [4]; -0.761 (inactive) in [5]; 0.232 (inactive) in assay [6]; -0.149 in assay [7]. Besides, the z-score in assay [8] is -0.405 (inactive); in assay [9], 0.509 (inactive); in assay [10], 0.224; in assay [11], 0.498; in [12], 0.0271; in [13], 0.258. Besides, the z-score in assay [14] was -1.46; in [15], -0.185; in assay [16], -1.29; in [17], 0.468 (inactive); in assay [18] it was 0.304; in assay [19] it was 0.35. For the same molecule, the z-score in [20] was -0.166 (inactive). Moreover, the composite z-score in [2] is -0.0989.
For `COC(=O)[C@@]1(Cc2ccc(F)cc2)[C@H]2c3cc(C(=O)N(C)C)n(Cc4nc5ccccc5[nH]4)c3C[C@H]2CN1C(=O)c1ccccc1`, the z-score in [1] was -0.827 (inactive); in assay [3] it was 20.5 (active); in [4], 3.05 (inactive); in assay [5] it was 1.13 (inactive); in assay [6], 0.91 (inactive); in assay [7] it was -0.377. Further, the z-score in [8] was -0.0764 (inactive); in assay [9] it was 0.32 (inactive); in assay [10] it was -2.06; in assay [11] it was -0.788; in [12], -0.0882; in assay [13], -0.49. For the same molecule, the z-score in assay [14] was -1.09; in assay [15], -0.184; in assay [16], -0.0736; in assay [17], -0.156 (inactive); in assay [18] it was -0.207; in assay [19], -2.16. The z-score in assay [20] is 0.406 (inactive). Moreover, the composite z-score in assay [2] is -0.0297.
